Whole data set: some 18,000 sequences, median “log2 normalized intensity” near 0.36, cut for the highest 2% near 7.3. For the sample, the highest values were picked, then their nearest neighbours and some sequences at random.

This assay concerns the target T1, HNF4alpha8 (COS-7 nuclear extract) (Homo sapiens, UniProt P41235-5 1-452).
T1 sequence: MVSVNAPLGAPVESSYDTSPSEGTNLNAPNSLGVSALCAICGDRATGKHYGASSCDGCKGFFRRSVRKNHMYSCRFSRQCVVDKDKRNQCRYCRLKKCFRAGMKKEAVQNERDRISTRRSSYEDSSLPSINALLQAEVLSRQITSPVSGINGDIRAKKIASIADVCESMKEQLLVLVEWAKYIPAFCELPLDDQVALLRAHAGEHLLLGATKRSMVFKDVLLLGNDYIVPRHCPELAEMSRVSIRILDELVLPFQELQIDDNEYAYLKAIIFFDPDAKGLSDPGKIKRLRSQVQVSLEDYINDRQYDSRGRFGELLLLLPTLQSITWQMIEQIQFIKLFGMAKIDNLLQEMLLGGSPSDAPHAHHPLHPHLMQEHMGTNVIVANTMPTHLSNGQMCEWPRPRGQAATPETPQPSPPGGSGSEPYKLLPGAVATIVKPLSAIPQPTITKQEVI
The assay is described as follows: protein-binding microarray; COS-7 nuclear extract on double-stranded Agilent 4x180k PBM; binding buffer, salt, pH and temperature not given in the material; high values mean tight binding. The settings on record: chain copies: 2; label: 3' end of strand 1 on the slide; dsDNA, one strand shown. In short, it runs like this:
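COS-7 cells were transiently transfected by CaPO4 with an expression vector for a human HNF4α isoform, and nuclear extracts were prepared from them. The extracts were applied to a custom Agilent SurePrint G3 4x180k array of double-stranded ~60-nt oligonucleotides, with ~44,000 test sequences spotted in quadruplicate. An Agilent G2565CA scanner imaged bound HNF4α at 2-µm resolution. Binding signal is the background-corrected, normalized gProcessedSignal from Agilent software.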
Consider “CACTGGGCTGATGACCTTTGACTGAGATGGGCCTAGGGAGATTAGAGTATCGGTCGA”, for which the binding signal turned out to be 5.81 log2 normalized intensity.
Then “GAAACATCCACATGTGGGTCCAAAGAACATGCCTAGGGAGATTAGAGTATCGGTCGA”, with 3.82 log2 normalized intensity; and “GAACAGTCCTACAAATGATCAAAGGTTGGTGCCTAGGGAGATTAGAGTATCGGTCGA”, with 3.74 log2 normalized intensity.
Then “TGCAGTGTCCATGGTGACCATGTGATGTGAGCCTAGGGAGATTAGAGTATCGGTCGA”, with 1.26 log2 normalized intensity.
Regarding “AACATGGACTTTGTTGTTTGCCTCTGAAAAGCCTAGGGAGATTAGAGTATCGGTCGA”, the binding signal worked out at 2.8 log2 normalized intensity.
As for “GATCCACGGAGAATGTAGACCTTTACCACCGCCTAGGGAGATTAGAGTATCGGTCGA”, the binding signal is 2.35 log2 normalized intensity.
Turning to “ACCTCCTGGGCCCAAGTGCTCCTCCCCATCGCCTAGGGAGATTAGAGTATCGGTCGA”, the binding signal was 3.58 log2 normalized intensity.
Regarding “GACCTCATGTAGTCACATACCTATGCAAACGCCTAGGGAGATTAGAGTATCGGTCGA”, the binding signal was 1.02 log2 normalized intensity.
In the case of “GGTTCCAGCATGGACTTCACAGCCTGTTAGGCCTAGGGAGATTAGAGTATCGGTCGA” it was 0.147 log2 normalized intensity; in that of “GACTGACCTTTGATCATTTGAGGGTGACACGCCTAGGGAGATTAGAGTATCGGTCGA”, 6.1 log2 normalized intensity.
For “TGTCTACCCTTTTGCCCTTTGAGCTTCTGTGCCTAGGGAGATTAGAGTATCGGTCGA”, the binding signal was 5.93 log2 normalized intensity.
Take “GGAGTGTGGGGTGGTGTCAGGAGTACAGGTGCCTAGGGAGATTAGAGTATCGGTCGA”: the binding signal is 1.12 log2 normalized intensity.
In the case of “GAGGAAAACCAGCTCAGTGGAAATTGTCCTGCCTAGGGAGATTAGAGTATCGGTCGA” it was 0.989 log2 normalized intensity; in that of “CAGAAGCAATCACAAGGAATGCCCTTATCTGCCTAGGGAGATTAGAGTATCGGTCGA”, 2.11 log2 normalized intensity; in that of “AGTGTAAGGACATTGCCCCCTATGTAAAGGGCCTAGGGAGATTAGAGTATCGGTCGA”, 4.09 log2 normalized intensity.
As to “AAAGATTGCAGCAAGGAATTCAACCCTTGTGCCTAGGGAGATTAGAGTATCGGTCGA”, the binding signal stood at 2.23 log2 normalized intensity.
With “AATTTGAACCAAGATCTGTGAAAGAAAAGTGCCTAGGGAGATTAGAGTATCGGTCGA”, the binding signal turned out to be -0.147 log2 normalized intensity.
For the sequence “AGTGGTTTCAAGGTGACCCCACGGAGCTGCGCCTAGGGAGATTAGAGTATCGGTCGA”, the binding signal was determined as 3 log2 normalized intensity.
Then “AGAAAACACAGAGATCTGATCAAAGGTCATGCCTAGGGAGATTAGAGTATCGGTCGA”, with 6.61 log2 normalized intensity.
In the case of “AATGCACTGGTGACTTTAAGTTGACTCCAAGCCTAGGGAGATTAGAGTATCGGTCGA”, the binding signal is -0.366 log2 normalized intensity.
Then “GATGTTTAGCTATCAGTGTTGACCTCTGGAGCCTAGGGAGATTAGAGTATCGGTCGA”, with 6.06 log2 normalized intensity; and “TAGGTACTATTATTAGAGTCCCTTTTTTAGGCCTAGGGAGATTAGAGTATCGGTCGA”, with 0.509 log2 normalized intensity; and “GGTCAATGTGCACATTCGAAGTTTTGCTCCGCCTAGGGAGATTAGAGTATCGGTCGA”, with 1.65 log2 normalized intensity.
In the case of “AGGTCAGGGAGTAGGTTTGATTTGTGAAAGGCCTAGGGAGATTAGAGTATCGGTCGA”, the binding signal was 1.03 log2 normalized intensity.
Then “GAGACTTTGGACTTTGGACTTGGGACTTTCGCCTAGGGAGATTAGAGTATCGGTCGA”, with 9.81 log2 normalized intensity.
Then “TTACCCTGCAGTGTGACCTTTGCCTTCTTGGCCTAGGGAGATTAGAGTATCGGTCGA”, with 8.09 log2 normalized intensity; and “ATTGGCCCTTTGACCTTTAATCAAGGGCTGGCCTAGGGAGATTAGAGTATCGGTCGA”, with 5.91 log2 normalized intensity; and “GGGCAGCAAACCTACCTGAACTTTGCCCCAGCCTAGGGAGATTAGAGTATCGGTCGA”, with 8.83 log2 normalized intensity.
As to “AGCTACTAGCAAATCTGCCCAACCTTTGCCGCCTAGGGAGATTAGAGTATCGGTCGA”, the binding signal was 2.1 log2 normalized intensity.
“TTATCTTGGTGCCTGCAGAGCCTCCCCATTGCCTAGGGAGATTAGAGTATCGGTCGA”: the binding signal amounted to 2.69 log2 normalized intensity.
On to “TATACATTTTCCCACTTGTATGTCCAAGGGGCCTAGGGAGATTAGAGTATCGGTCGA”, for which the binding signal is 1.25 log2 normalized intensity.
Regarding “CTTTGACACAGGCGACCTTCGCTCGGCTCGGCCTAGGGAGATTAGAGTATCGGTCGA”, the binding signal was found to be 4.27 log2 normalized intensity.
Consider “GAAGCTGGTAGCATGGCTCAGTCCAAGTCCGCCTAGGGAGATTAGAGTATCGGTCGA”, for which the binding signal worked out at 0.896 log2 normalized intensity.
In the case of “TCCTGGAACTCTGACCTTTGCCCCCAGCCTGCCTAGGGAGATTAGAGTATCGGTCGA” it was 10.1 log2 normalized intensity.
Turning to “ACCAGACTACCTCTTTAGGCTGGACTCTGAGCCTAGGGAGATTAGAGTATCGGTCGA”, the binding signal was 4.7 log2 normalized intensity.
In the case of “CTGGGCCCTGCCTGACCTGCCCTTTGTCCCGCCTAGGGAGATTAGAGTATCGGTCGA” it was 6.91 log2 normalized intensity; in that of “CTTTGCCCCCAGCCTCTCACAGTAGCCCAGGCCTAGGGAGATTAGAGTATCGGTCGA”, 4.72 log2 normalized intensity.
Then “AATGTCTGGAAGTTCTTCCTTAAGTCTAACGCCTAGGGAGATTAGAGTATCGGTCGA”, with 0.865 log2 normalized intensity; and “CCTACCAGTATGCAATGTTAGTCTGGGAAAGCCTAGGGAGATTAGAGTATCGGTCGA”, with -0.0207 log2 normalized intensity; and “TTCCAGGCTTGTACCTTGACCTTCTCTGTTGCCTAGGGAGATTAGAGTATCGGTCGA”, with 6.19 log2 normalized intensity.
In the case of “CTACAGGGTATGAATTTAACCTTTGCTCTCGCCTAGGGAGATTAGAGTATCGGTCGA” it was 7.57 log2 normalized intensity; in that of “GTCAGTCTTTGTTCTAGTAAGGCCTTCAAAGCCTAGGGAGATTAGAGTATCGGTCGA”, 0.595 log2 normalized intensity.
In the case of “GTTTTACAAACACAATGGAAGGCTGTATGTGCCTAGGGAGATTAGAGTATCGGTCGA”, the binding signal came to 0.119 log2 normalized intensity.

The values above are taken from article PMC10726135, “HNF4α isoforms regulate the circadian balance between carbohydrate and lipid metabolism in the liver”.
